The whole screen tested about 310,000 compounds, of which about 2,200 (0.71%) showed an effect of 50% or more. The effect is printed as a negative number. Shown is part of a subset that was picked to be rich in strong results.
Target: human ether-à-go-go-related gene (hERG) potassium channel (human, UniProt Q12809)
Test: primary screen, population patch clamp on CHO cells stably expressing hERG; higher = less effect of the substance

Chain of human ether-à-go-go-related gene (hERG) potassium channel (Q12809 whole entry, looked up): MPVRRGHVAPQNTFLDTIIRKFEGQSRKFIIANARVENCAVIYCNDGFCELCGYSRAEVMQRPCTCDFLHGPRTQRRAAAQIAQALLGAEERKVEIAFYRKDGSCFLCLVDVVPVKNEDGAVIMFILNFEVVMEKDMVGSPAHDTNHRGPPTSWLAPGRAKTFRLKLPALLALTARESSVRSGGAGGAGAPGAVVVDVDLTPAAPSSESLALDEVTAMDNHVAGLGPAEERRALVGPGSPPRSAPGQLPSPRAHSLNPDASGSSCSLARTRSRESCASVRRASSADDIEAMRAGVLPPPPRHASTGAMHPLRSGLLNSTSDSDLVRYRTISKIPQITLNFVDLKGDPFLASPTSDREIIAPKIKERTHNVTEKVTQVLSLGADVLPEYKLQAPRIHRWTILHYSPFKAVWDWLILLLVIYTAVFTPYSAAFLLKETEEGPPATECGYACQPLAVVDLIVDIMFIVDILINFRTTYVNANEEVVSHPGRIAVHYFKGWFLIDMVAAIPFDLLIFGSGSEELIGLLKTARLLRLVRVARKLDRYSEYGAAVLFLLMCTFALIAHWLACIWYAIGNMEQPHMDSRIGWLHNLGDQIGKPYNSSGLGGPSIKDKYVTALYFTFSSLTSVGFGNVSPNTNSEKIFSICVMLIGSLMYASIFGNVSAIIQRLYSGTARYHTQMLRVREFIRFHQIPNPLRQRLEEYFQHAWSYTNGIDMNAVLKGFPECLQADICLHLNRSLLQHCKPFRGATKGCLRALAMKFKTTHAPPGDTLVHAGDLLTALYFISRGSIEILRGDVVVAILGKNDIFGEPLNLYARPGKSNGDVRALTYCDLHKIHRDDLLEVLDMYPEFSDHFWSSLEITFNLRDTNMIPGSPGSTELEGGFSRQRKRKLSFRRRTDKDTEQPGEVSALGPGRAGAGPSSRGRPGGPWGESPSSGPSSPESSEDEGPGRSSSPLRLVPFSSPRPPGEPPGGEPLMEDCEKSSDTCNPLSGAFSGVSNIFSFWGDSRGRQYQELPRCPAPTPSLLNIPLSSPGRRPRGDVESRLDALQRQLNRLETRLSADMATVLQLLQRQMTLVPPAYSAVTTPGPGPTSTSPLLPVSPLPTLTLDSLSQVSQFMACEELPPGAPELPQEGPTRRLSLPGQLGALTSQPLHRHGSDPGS

Row | Compound | hERG current change (%, negative = inhibition) at 1uM [%]
1 | COc1ccc(NC(=O)CN2CCN(S(=O)(=O)c3ccc(F)cc3)CC2)cc1Cl | 7.03
2 | Cl.Oc1ccc2c3c1O[C@H]1c4[nH]c5ccccc5c4C[C@@]4(O)[C@@H](C2)N(CC2CC2)CC[C@]314 | -29.7
3 | Cc1ccc(SCC(=O)Nc2ccc(C(=O)Nc3ccc(O)cc3)cc2)cc1 | 12.6
4 | O=C(C[n+]1ccc(C(=O)N/N=C/c2ccc(Cl)cc2Cl)cc1)c1ccccc1.[Br-] | -63.3
5 | CCCn1cc(CN2CCC(Cc3ccccc3)(C(=O)OCC)CC2)c(C)n1 | -14
6 | COc1cc(/C=C2/C(=O)NN(c3ccc(F)cc3)C2=O)cc([N+](=O)[O-])c1O | 8.07
7 | CCCC(=O)OC(C(=O)Nc1cc(C(F)(F)F)ccc1Cl)c1ccccc1 (centres unmarked) | 5.1
8 | O=C(Nc1ccc2c(c1)OCO2)c1cnccn1 | 8.63
9 | Cc1cc(C)c2cc(C(=O)N3CCC(N4CCCCC4)CC3)[nH]c2c1 | -58.8
10 | S=c1[nH]ncn1/N=C/c1ccccc1 | 14.4
11 | CCOC(=O)/C(C#N)=C\c1c(C)cc(C)c(COC(C)=O)c1C | 15.6
12 | CCc1noc(C)c1C(=O)NNC(=O)c1cc(OC)cc(OC)c1 | 9.15
13 | COc1ccccc1N1CCN(C(=O)c2cc(=O)c3ccc(C)cc3o2)CC1 | 1.21
14 | COC(=O)c1cccc(OCC(O)Cn2ccnc2)c1 (centres unmarked) | 0.869
15 | CC(C)CNC1=CC(=O)CC(c2ccco2)C1 (centres unmarked) | 14.5
16 | CN1CCN(CCC(=O)Nc2cccc(F)c2)CC1 | 13
17 | Br.CCCCn1c(=N)n(CC(=O)c2ccc(OC)cc2)c2ccccc21 | -62.2
18 | O=C(NCCN1CCOCC1)c1cccc(Cl)c1 | 2.76
19 | COC(=O)c1ccc(NC(=O)C2C3CCC(C3)C2C(=O)O)cc1 (centres unmarked) | 3.27
20 | COc1ccc(-n2c(C)c3c(OC)cccc(=O)c3c2C)cc1 | 0.316
21 | COCCNc1c2c(nc3c(-c4ccccc4)c(C)nn13)CCCC2 | 5.77
22 | Cc1ccc(C(=O)NCCN2C3=NC[C@H](Cc4ccc(O)cc4)N3C[C@H]2Cc2ccc(O)cc2)cc1Br | -9.94

Row | Compound | hERG current change (%, negative = inhibition) at 1uM [%]
23 | Cc1csc2ncnc(NC3CCN(Cc4ccccc4)CC3)c12 | -35.4
24 | COc1ccc(C(=O)N2CCN(C3CCCCC3)CC2)c(OC)c1 | -75
25 | COc1ccc(C(=O)C[n+]2cn(C(F)F)c3ccccc32)c(F)c1.[Br-] | -0.738
26 | CN(C)CCN(C(=O)C1=COCCO1)c1nc2ccc(Cl)cc2s1.Cl | -62.4
27 | CCOc1ccc(Nc2nc(N)nc(CCl)n2)cc1 | 7.02
28 | COc1ccc(C(=O)N/C(=C\c2ccccc2)C(=O)NC(CC(C)C)C(=O)O)cc1 (centres unmarked) | 21.4
29 | Cc1ccc2nc(N(CCN(C)C)C(=O)C3=COCCO3)sc2c1.Cl | -5.32
30 | O=C(CCC1CCN(C(=O)c2ccccc2Cl)CC1)NCc1ccc(F)cc1 | 4.08
31 | O=C1C=C(Nc2ccc(Cl)cc2)CC(c2ccco2)C1 (centres unmarked) | 4.78
32 | CN(C)CCCN(C(=O)c1sc2ccccc2c1Cl)c1nc2c(F)cccc2s1.Cl | 8.6
33 | CCN1CCN(C(=S)c2ccc(SC)cc2)CC1 | -18
34 | CCN(CC(=O)NCc1ccc(Cl)cc1)C(=O)/C=C/c1cc(OC)c(OC)c(OC)c1 | 11.2
35 | CC(C)c1cc(NCCCN2CCOCC2)n2c(nc3ccccc32)c1C#N | -55.7
36 | Cc1ccc(CN2CCN(CCCn3cccn3)CC2CCO)cc1 (centres unmarked) | -23.7
37 | Oc1[nH]c2ccc(Br)cc2c1N=NC(=S)N1CCOCC1 | 17.6
38 | O=C(Nc1ccccc1)C1=C[C@H](c2ccccc2)C[C@H](OCCCCO)O1 | 12.7
39 | COc1ccc(CSC2=NCCN2)cc1Cl.Cl | -7.52
40 | c1ccc(-c2c(-c3ccccc3)n(Cc3ccco3)c3ncnc(NCCCn4ccnc4)c23)cc1 | -9.73
41 | CCc1nnc(NC(=O)CN2CCN(C(=O)c3ccccc3)CC2)s1 | 10.9
42 | c1ccc(CNc2c3ccccc3nc3ccccc23)cc1 | -74.5
43 | NC(=O)c1cc(Cl)ccc1OCC(=O)N1CCCc2ccccc21 | 11.4
44 | COc1ccc(-c2coc3c(CN4CCCCC4)c(O)c(CN4CCCCC4)c(O)c3c2=O)cc1 | -88

Row | Compound | hERG current change (%, negative = inhibition) at 1uM [%]
45 | COc1ccc(CC(=O)Nc2c(C(=O)N3CCN(c4ccccc4)CC3)oc3ccccc23)cc1OC | -8.82
46 | O=C(O)C(=O)O.c1ccc(CN2CCN(CCOCCOc3ccc4c(c3)CCC4)CC2)cc1 | 11.6
47 | CCCCn1c(N)c(N(CCC(C)C)C(=O)c2ccc(C)c(S(=O)(=O)N3CCOCC3)c2)c(=O)[nH]c1=O | 5.89
48 | CC1CC(C)CN(C(=O)c2ccc(C(=O)c3ccccc3)cc2)C1 (centres unmarked) | -1.23
49 | Cc1cc2nc(C3CCN(CC4COc5ccccc5O4)CC3)[nH]c2cc1C (centres unmarked) | -65.6
50 | Cc1cccc(NC(=O)C2CCN(S(=O)(=O)c3cccs3)CC2)n1 | 2.08
51 | COc1ccc(C(=O)N2CCC(C(=O)Nc3ccc(C)cc3)CC2)cc1 | -31.9
52 | CC(Oc1ccccc1)C(=O)Nc1ccc(S(=O)(=O)N2CCCC2)cc1 (centres unmarked) | 16.8
53 | Clc1cccc(OCCCCN2CCCCC2)c1 | -4.66
54 | O=C(Nc1ccc(Cl)cc1)Nc1ccc2c(c1)OCO2 | 12.5
55 | O=C(CN1CCN(Cc2ccc3c(c2)OCO3)CC1)Nc1ccc(N2CCOCC2)cc1 | 8.8
56 | COc1ccccc1CN1CCNC(=O)C1CC(=O)N(C)Cc1nc(C)cs1 (centres unmarked) | 17.2
57 | Cn1cc(CN2CCC(C(=O)Nc3cccc(-c4cccc(F)c4)c3)CC2)cn1 | -37.9
58 | Cc1ccc(NS(=O)(=O)c2ccc3c(c2)N(C)CCO3)cc1 | -79.6
59 | CN(CC1CCCN(CCc2cccc(C(F)(F)F)c2)C1)C(=O)c1ccco1 (centres unmarked) | -38.3
60 | Cc1ccc(-c2cc(C(=O)N3CCCCCC3)no2)cc1 | 10
61 | O=C(CSc1nnc(-c2ccc(O)cc2)o1)Nc1cccc(O)c1 | 17.7
62 | O=C(CSc1nnc(-c2ccc(Cl)cc2)n1Cc1ccco1)NCc1ccc2c(c1)OCO2 | -51.6
63 | O=C(CN1CCN(Cc2ccc(Cl)cc2)C1=O)NCCCN1CCN(c2ccc(F)cc2)CC1 | -36.8
64 | COc1ccc(S(=O)(=O)N2N=C(c3cccc(NS(C)(=O)=O)c3)CC2c2ccco2)cc1 (centres unmarked) | 16.4
65 | CCc1nc2c(nnn2Cc2ccc(F)cc2)c(=O)[nH]1 | 1.79
66 | NC(=O)C1CCCc2c1n(Cc1ccccc1)c1ccccc21 (centres unmarked) | 9.63

Row | Compound | hERG current change (%, negative = inhibition) at 1uM [%]
67 | CCOc1ccc(OCC)c(S(=O)(=O)NNC(=O)c2c(C)nc3ccccn23)c1 | 5.91
68 | OCCCC1CCCCN1Cc1nc(Cc2ccccc2Cl)no1 (centres unmarked) | -65.5
69 | c1ccc(CN2CCC(Nc3nc(-c4cccs4)nc4ccccc34)CC2)cc1 | 10.5
70 | Cl.O=[N+]([O-])c1ccc2ncnc(N3CCN(Cc4ccc5c(c4)OCO5)CC3)c2c1 | 11.4
71 | COc1ccc(S(=O)(=O)N2CCN(C/C=C/c3ccccc3)CC2)cc1NC(C)=O | -54.2
72 | O=C(NCc1ccc(F)cc1)c1c2c(nc3ccccc13)CCN(Cc1ccccc1)C2 | 0.811
73 | O=C(CN(C(=O)c1csnn1)c1ccc2c(c1)OCCO2)NCc1ccc(F)cc1 | -1.13
74 | COc1cccc(CC2(CO)CCCN(Cc3ccccc3Cl)C2)c1 (centres unmarked) | -12.5
75 | CC(C)N(CCn1c(SCC(=O)N2CC(=O)Nc3ccccc32)nc2ccccc2c1=O)C(C)C | -72.5
76 | Fc1ccc(Cn2nnnc2C(c2cccs2)N2CCCCCC2)cc1 (centres unmarked) | 0.84
77 | Cl.OC(c1cccc(Cl)c1)(c1cccc(Cl)c1)C1CN2CCC1CC2 (centres unmarked) | -69.6
78 | Cc1cc(C)c2[nH]c3nc(SCC(=O)O)nnc3c2c1 | 16.7
79 | O=C(c1ccc2c(c1)ncn2C1CCCCC1)N1CCC2(CC1)OCCO2 | 0.618
80 | COc1cc2cc(C(c3nnnn3C(C)(C)C)N3CCc4ccccc4C3)c(=O)[nH]c2cc1OC (centres unmarked) | -3.88
81 | CCCCn1c2c(c(=N)c3c1CCC3)CCC2.I | 5.32
82 | CCNc1nc2nc3ccc(C)cn3c(=O)c2cc1C(=O)NCC1CCCO1 (centres unmarked) | -31.2
83 | COc1cccc(CN2CC(C(=O)N3CCN(c4ccc(Cl)cc4)CC3)CCC2=O)c1 (centres unmarked) | -53.3
84 | COc1ccc(/C(C)=N/N=C2/NC(=O)CC(C(=O)O)S2)cc1 (centres unmarked) | 5.89
85 | O=C(O)CC1(CC(=O)Nc2ccc(C(F)(F)F)cc2)CCCC1 | 15.6
86 | Cl.c1ccc(COc2ccccc2CNC23CC4CC(CC(C4)C2)C3)cc1 | -73.8

From publication PMC4336329 (PLoS ONE, 2015)
